# Vaccinia pol inh: vaccinia E9 polymerase processive synthesis inhibition. normalized absorbance, % (no concentration beside the values). in vitro processive DNA synthesis, absorbance read-out; hits give low values. 46,000 tested, 0.94% active. AID 493162; in the data active means normalized absorbance mostly below about 85%, no sharp cut-off; inactive means mostly above about 86%
# * hit, by the source's call. Only a selection was taken, and hits are over-represented in it overall.
SMILES,Vaccinia pol inh
Cc1nc2c(-c3ccccc3)nn(-c3ccccc3)c2s1,100.5
O=c1c2ccccc2c(C=NCc2cccnc2)c(O)n1-c1ccccc1C(F)(F)F,103.7
CCOc1ccc(-n2ccnc2SCC(=O)Nc2ccc(Cl)cc2)cc1,98.4
CCn1cc(C(=O)Nc2ccccc2)c(=O)c2cc(Cl)ccc21,88.9
COc1ccc2oc(-c3ccccc3)cc(=O)c2c1,77.3
COc1ccc(-c2ccc3ccccc3n2)cc1OC,100.8
O=S(=O)(/C=C/c1ccccc1)Nc1ccc(F)cc1,76.5*
CCOC(=O)c1c(NC(=O)/C=C\C(=O)O)sc(C)c1-c1ccccc1,62.9*
CC1CCCN(C(=O)COC(=O)c2ccccc2O)C1 (stereo not given),103.4
CCc1sc2sncc2c1Br,81.0*
CC(=O)Oc1ccc2oc(-c3ccccc3)c(C(=O)O)c2c1,99.8
CSc1ncc(Cl)c(C(=O)Nc2nnc(SCc3ccc(F)cc3)s2)n1,68.1*
Cc1cccc(C(=O)OCC(=O)NC2CCCC(C)C2C)c1 (stereo not given),100.0
O=C(O)c1cccc(N2C(=O)/C(=C/c3ccccc3)SC2=S)c1,89.8*
COc1ccc(-c2n[nH]c(C(F)(F)F)c2-c2cnn(-c3ccccc3)c2)c(O)c1C,93.9
COc1ccc2c(c1)c(C#N)c1n2CCN=C1N(C)C,104.6
Cc1ccccc1C1CC(=O)c2c(ccc3ccccc23)N1 (stereo not given),99.1
CS(=O)(=O)c1ccc2nc(NC(=O)c3cccc(C(F)(F)F)c3)sc2c1,100.1
CC[n+]1c(/C=C/Nc2ccccc2)sc2ccccc21,98.8
Cc1ccc2c(c1)-c1onc(C(=O)NC3CCCc4ccccc43)c1CO2 (stereo not given),100.0
Cc1ccc(C(=O)Nc2nnc(-c3ccccc3)s2)cc1,100.5
Nc1ccc(-c2ccc(N)cc2)cc1,72.4*
CCN(CC)CC(O)Cn1c2ccccc2c2ccccc21 (stereo not given) (tested in a mixture with another compound),76.2*
CCN1CCCC1CNC(=O)c1cc2c(s1)-c1ccccc1SC2 (stereo not given),72.8*
CCN(CC)c1ccc(N2C(=O)/C(=C/c3ccccc3)SC2=S)cc1,101.3
SMILES,Vaccinia pol inh
CC1CN(S(=O)(=O)c2ccc(F)c(F)c2)CC(C)O1 (stereo not given),99.8
Cc1cc(NC(c2cccc(Br)c2)c2ccc3cccnc3c2O)no1 (stereo not given),100.2
CCn1c2ccccc2c2cc(N)ccc21,92.3
O=c1cc(-c2ccccc2)oc2cc(O)cc(O)c12,100.3
NNc1ccc(Br)cc1,54.0*
COCc1cc(C)nc2n[nH]c(N)c12,100.5
Cc1nc(NCc2ccccn2)c2ccccc2n1,50.6*
O=C(CCC1CC(=O)Nc2ccccc21)NCc1ccccc1 (stereo not given),84.4
OC(CNC1CCCC1)Cn1c2ccccc2c2ccccc21 (stereo not given),80.1*
O=C(O)CCC1CCCCCCCCCCC1,73.9*
Cc1cc(Oc2ccccc2)nc(SCc2ccccc2)n1,101.0
CCOc1ccc(NC(=O)CN2C(=O)S/C(=C/c3ccc(Cl)cc3)C2=O)cc1,98.7
O=C(CSC1CCCCC1)N1CCCCC1,99.6
Cc1cc(Nc2ccccc2)n(-c2ccccc2C(=O)O)n1,86.5*
Fc1ccc(C2Nc3ccc(OC(F)(F)F)cc3C3C=CCC32)cc1 (stereo not given),96.6
Nc1ccc(-c2cnc(-c3ccc(N)cc3)nc2)cc1,99.6
Cc1ccc2oc3nc(N)c(-c4ccc(Cl)cc4)cc3c(=O)c2c1,99.8
CCN(CC)C(=O)CCn1c(=O)oc2ccccc21,98.3
CN1C(=O)/C(=C/c2cn(CC(=O)O)c3ccccc23)c2ccccc21,73.1*
c1ccc(CNc2nnc(-c3cccs3)c3ccccc23)cc1,100.8
O=C1c2ccccc2NC(c2cccc(O)c2)N1O (stereo not given),95.9
CC1Cn2c(C(=O)NCc3ccccc3)cc3c(Cl)ccc(c32)O1 (stereo not given),97.5
Brc1ccc(/C=N/c2nc3ccccc3n2CCN2CCCCC2)cc1,100.2
CCOC(=O)c1cc(CC)sc1NC(=O)CC1Nc2ccccc2NC1=O (stereo not given),101.2
Cn1cccc1Cc1nnc(SCC(=O)N2CCCCC2)n1-c1ccc(F)cc1,100.4
SMILES,Vaccinia pol inh
Cc1ccc(CN2COc3c(Cl)cc4c(C)c(C)c(=O)oc4c3C2)cc1,69.4*
CCC1(CC)Cc2ccccc2-c2nc3n(c(=O)c21)CCS3,99.9
Cc1cc(OC(=O)c2ccco2)nc(SCc2c(Cl)cccc2Cl)n1,49.9*
COc1ccc(Nc2ccnc3ccccc23)cc1,97.7
O=C1/C(=C/c2ccco2)CC(c2ccccc2)C/C1=C\c1ccco1 (stereo not given),92.1
CCC(N=c1cc(-c2ccc(OC)cc2)oc2ccc(C)cc12)C(=O)O (stereo not given),97.9
CC(=O)n1c2ccccc2c2c(-c3ccccc3)c(N3CCOCC3)sc21,98.1
O=S(=O)(c1ccc(Cl)cc1)N(Cc1ccc(Cl)cc1)Cc1cccnc1,107.4
c1ccc(-c2nc3cc(NCc4cccnc4)ccc3o2)cc1,100.2
Cc1ccc2oc(-c3ccccc3)c(CN3CCOCC3)c(=O)c2c1,97.8
CCCCS(=O)(=O)c1c(-c2ccccc2)c2cc(Cl)ccc2[nH]c1=O,100.6
CCOC(=O)c1c(/N=C/c2c(O)ccc3ccccc23)sc2c1CCC2,99.7
C[n+]1ccc(/C=C/c2ccccc2F)c2ccccc21,99.5
N#C/C(=C/C1=Cc2ccccc2OC1)S(=O)(=O)c1ccccc1,109.7
